Assay outcomes from PubChem.
Rows were chosen to be rich in hits. Some 11% of all compounds tested hit in one or more screens of this group.
RORg inh – qHTS for inhibitors of ROR gamma transcriptional activity; Nuclear receptor ROR-gamma (Mus musculus), P51450; 5.4% of 310,000 active; Potency, µM (series often up to 53.6 µM), usual class: inhibitors; Drosophila S2 Gal4-RORgamma UAS-luciferase reporter, 20 h; further: nearly all actives have a fitted effect of over 60% in size
Target sequence (P51450 whole entry, looked up, the tested form may be a part): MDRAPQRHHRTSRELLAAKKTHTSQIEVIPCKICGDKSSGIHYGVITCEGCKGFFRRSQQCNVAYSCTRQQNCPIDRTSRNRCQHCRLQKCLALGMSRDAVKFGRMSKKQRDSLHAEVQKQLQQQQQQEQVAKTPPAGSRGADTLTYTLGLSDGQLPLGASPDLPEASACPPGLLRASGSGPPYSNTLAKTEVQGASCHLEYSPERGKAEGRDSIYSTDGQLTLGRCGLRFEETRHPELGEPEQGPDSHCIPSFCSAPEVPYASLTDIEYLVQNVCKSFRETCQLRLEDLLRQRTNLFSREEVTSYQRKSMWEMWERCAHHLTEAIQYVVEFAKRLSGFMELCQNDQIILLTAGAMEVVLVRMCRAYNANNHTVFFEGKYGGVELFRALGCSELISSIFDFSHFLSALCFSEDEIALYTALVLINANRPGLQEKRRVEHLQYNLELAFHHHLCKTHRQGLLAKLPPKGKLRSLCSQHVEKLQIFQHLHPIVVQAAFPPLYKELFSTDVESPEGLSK
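Drosophila S2 cells stably expressing Gal4-DBD/mouse RORγ fusion under metallothionein promoter plus UAS-luciferase; compound 1 h, then 700 uM CuSO4 induction for 20 h at ambient temperature; inhibition read as reduced luminescence.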
SW480 rerep – A quantitative high throughput screen for small molecules that induce DNA re-replication in SW480 colon adenocarcinoma cells. Potency, µM (top dose mostly 46.1 µM), usual class: activators. AID 624297, 2012. SW480 DNA re-replication, Hoechst DNA content imaging, 48 h. 1.8% of 340,000 active; further: nearly all actives have a fitted effect of over 55% in size
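First, 250 cells per well were seeded. Next, compound or vehicle (23 nL) was pinned in, plates sat 48 hr at 37 C. Finally Hoechst was added for 40 min before fluorescence scanning.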
VP16 counter – VP16 counterscreen qHTS for inhibitors of ROR gamma transcriptional activity | Potency, µM (titrated, usually from 53.6 µM), actives largely listed as inhibitors | Drosophila S2 Gal4-VP16 UAS-luciferase, luminescence, 20 h | 3.5% of 310,000 active | AID 2546, 2010;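 further: Gal4-VP16 expression switched on by copper sulfate through the metallothionein promoter; nearly all actives have a fitted effect of over 50% in size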
MCF10A rerep – A quantitative high throughput screen for small molecules that induce DNA re-replication in MCF 10a normal breast cells; Potency, µM (series often up to 46.1 µM), most hits filed as activators; 2.9% of 350,000 active; MCF 10A DNA re-replication, Hoechst nuclear intensity, 48 h; further: nearly all actives have a fitted effect of over 50% in size
IL-1B inflam inh – qHTS for Inhibitors of Inflammasome Signaling: IL-1-beta AlphaLISA Primary Screen. THP-1 LPS/ATP IL-1B secretion, AlphaLISA, 16 h; hits give low values. activity change, % at 57.5 µM. 4.7% of 360,000 active. AID 743279, 2014; in the data active means activity change below about -50%; inconclusive means mostly about -30% to -49%
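Secreted IL-1B measured by AlphaLISA bead assay after 16 h compound exposure of THP-1 cells; compounds (final up to 57.5 uM) added 1 h before LPS (250 ng/mL) and ATP (1.25 mM) stimulation; lower signal means less secretion.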
Each line names hits and unclear results; the compound was inactive in the other large screens. Unless noted, the call rests on the fitted dose curve; in most records, active means well fitted curve in the direction sought with a large enough effect; inconclusive means small, poorly fitted or top-dose-only effect, or another doubt; inactive means no such curve, though single readings can be large; an effect the other way counts as inactive or inconclusive.

CC(=O)N(C)c1ccc(N=Cc2cc3c(cc2[N+](=O)[O-])OCO3)cc1	none (no result: RORg inh, VP16 counter)
CCc1ccc(N2CC(C(=O)NC3CCCCC3C)CC2=O)cc1 (stereo not given)	none
CC(C)(C)c1cc(C(=O)NNC(=O)Nc2cccc(Cl)c2)n(Cc2ccccc2)n1	MCF10A rerep inconclusive
CC1CC(C)(C)NC(=S)N1CCC(=O)N1CCc2ccccc2C1 (stereo not given)	RORg inh 16µM, VP16 counter inconclusive
CCCn1nnnc1NC(=O)c1cccs1	RORg inh 0.891µM, VP16 counter 2.82µM
COc1ccc(-c2sc3ccccc3c2C#CC2(O)CCCCC2)cc1	SW480 rerep inconclusive, MCF10A rerep inconclusive
CCOCCCNc1ncnc2c1[nH]c1ccccc12	VP16 counter inconclusive
CCCCC/C=C\C/C=C\C/C=C\C=C\[C@@H](O)CCCC(=O)O	none (no result: SW480 rerep, MCF10A rerep, IL-1B inflam inh)
O=C(Oc1ccccc1)N1CCC2(CCCN(c3ccccn3)C2)CC1	none (no result: SW480 rerep, MCF10A rerep, IL-1B inflam inh)
Cc1cccc(C(=O)n2c(=S)nc3ccccn32)c1	RORg inh 2.5µM, VP16 counter 3.2µM
CC(C)N(C(=S)Nc1cccc(C(F)(F)F)c1)C(C)c1ccccn1 (stereo not given)	RORg inh inconclusive, IL-1B inflam inh -91
COc1cncc(C#Cc2ccccn2)c1	none (no result: RORg inh, SW480 rerep, VP16 counter, MCF10A rerep)
c1ccc(-c2oc3ncnc(NCCCn4ccnc4)c3c2-c2ccccc2)cc1	RORg inh 22.4µM, VP16 counter inconclusive, MCF10A rerep inconclusive, IL-1B inflam inh -78.7
Clc1ccc(C2C3=C(Nc4ncnn42)c2ccccc2CC3)cc1 (stereo not given)	RORg inh 14µM, VP16 counter inconclusive (no result: SW480 rerep, MCF10A rerep, IL-1B inflam inh)
CNC(=O)c1[nH]cnc1C(=O)Nc1ccc(F)cc1	RORg inh 12.6µM, VP16 counter inconclusive
Cc1cccnc1NC(=O)c1ccc(Cl)c(S(=O)(=O)N2CCCCCC2)c1	RORg inh 4µM, VP16 counter inconclusive
O=[N+]([O-])c1ccc(CSc2ccc(S(=O)(=O)N3CCCC3)cn2)cc1	none (no result: RORg inh, VP16 counter)
COc1ccc(-c2cc(NC=O)c3ncc(-c4ccc(OC)c(OC)c4)n3c2)cc1OC	IL-1B inflam inh -62.0 (no result: RORg inh, SW480 rerep, VP16 counter, MCF10A rerep)
COc1ccc(Cl)cc1CC=NNC(=O)c1cccc(C)c1O	none (no result: RORg inh, VP16 counter)
O=S(=O)(c1ccc(Br)cc1)c1nc(-c2ccccc2)oc1NCCN1CCOCC1	IL-1B inflam inh -61.2
CCN(CC)C(=S)NC(=O)c1ccc(Cl)cc1Cl	RORg inh 0.794µM, VP16 counter 1.58µM
COc1ccc(S(=O)(=O)NCc2ccccn2)cc1Cl	none
CCOC(=O)C(=O)Nc1nc(-c2ccccc2)c(-c2ccccc2)o1	RORg inh 20µM
COCCn1c(N)c(C(=O)OCc2ccccc2)c2nc3ccccc3nc21	RORg inh inconclusive, SW480 rerep inconclusive, VP16 counter 14µM, MCF10A rerep inconclusive
Cc1nn(CC(C)C)c(Cl)c1C(=O)N(c1ccc(Cl)cc1F)S(C)(=O)=O	MCF10A rerep 21µM, IL-1B inflam inh inconclusive
COc1cc(O)c(C(CC(=O)N2CCCCC2)c2ccc(N(C)C)cc2)c(OC)c1 (stereo not given)	RORg inh 1µM
CCOC(=O)c1oc2cc(O)c(CC)cc2c(=O)c1-c1cscn1	none
COc1ccc(-c2nn(-c3ccccc3)cc2/C=N/NC(=O)c2ccc(Br)o2)cc1	RORg inh 1.26µM, SW480 rerep inconclusive, VP16 counter 3.98µM, MCF10A rerep inconclusive
CCC(Sc1nc2ccccc2o1)C(=O)Nc1nnc(C)s1 (stereo not given)	RORg inh 12.6µM, VP16 counter inconclusive, MCF10A rerep inconclusive
S=c1[nH]nc(-c2ccc3ccccc3n2)n1-c1ccccc1	RORg inh 1.4µM, VP16 counter 2µM
CC(=O)c1cccc(Nc2nc(-c3sc(C)nc3C)cs2)c1	IL-1B inflam inh -57.1 (no result: RORg inh, VP16 counter)
COCCn1c(=O)c(C)nc2cnc(N3CCNCC3)nc21	none (no result: SW480 rerep, MCF10A rerep, IL-1B inflam inh)
COC(=O)c1ccccc1Sc1ncnc2onc(C)c12	RORg inh 11.2µM, VP16 counter inconclusive, MCF10A rerep inconclusive, IL-1B inflam inh -102.8
CCCCCNCCCCC	none (no result: SW480 rerep, MCF10A rerep, IL-1B inflam inh)
Cc1ccc(CN2CCC(NC(=O)c3ccccc3)CC2)cc1	none
CC(Oc1ccc(Cl)cc1Cl)C(=O)Nc1ccc2oc(-c3ccncc3)nc2c1 (stereo not given)	SW480 rerep inconclusive, MCF10A rerep 9.2µM
CC(C)(C)n1[nH]c2c3c(ccc2c1=O)C(=O)c1ccccc1C3=O	RORg inh inconclusive, SW480 rerep 12µM
COc1cc(-c2cnc3c(NC=O)cc(-c4ccc(N5CCN(C)CC5)cc4)cn23)cc(OC)c1OC	none (no result: RORg inh, SW480 rerep, VP16 counter, MCF10A rerep)
c1ccc(C2=Nn3c(Cn4nnc5ccccc54)nnc3SC2)cc1	MCF10A rerep inconclusive
COc1ccc(C(CNC(=O)Cc2cc(OC)c(OC)c(OC)c2)N2CCCC2)cc1 (stereo not given)	none
O=C1NC[C@H](Cc2ccc(O)cc2)N(C[C@@H]2CCCN2C[C@H](Cc2ccccc2)N2C[C@H](Cc3ccc(O)cc3)N(CC3CCCCC3)C(=O)C2=O)C1=O	none (no result: RORg inh, SW480 rerep, VP16 counter, MCF10A rerep)
CCc1c2c(nc3cccc(C(C)C)c13)-c1cccc(=O)n1C2	none (no result: SW480 rerep, MCF10A rerep, IL-1B inflam inh)
Cc1ccc2occ(/C=N/NC(=O)c3ccccc3Br)c(=O)c2c1	none
CS(=O)(=O)c1ccc(S(=O)CC(=O)OCc2ccccc2)c([N+](=O)[O-])c1 (stereo not given)	RORg inh 4.5µM, VP16 counter 4.5µM, MCF10A rerep 4.1µM, IL-1B inflam inh -163
CN1CCN(c2ccc([N+](=O)[O-])cc2C(=O)c2ccccc2)CC1	SW480 rerep inconclusive
Cc1ccc(C)n1-c1ccc(C(=O)N2CCOCC2)cc1	none
O=[N+]([O-])c1ccc(NCCOc2ccccc2Cl)nc1	RORg inh inconclusive, MCF10A rerep inconclusive, IL-1B inflam inh -66
COc1ccc(OC)c(NC(=O)C(CCSC)NS(=O)(=O)c2cccs2)c1 (stereo not given)	none
COc1cc(/C=N/Nc2nc(Nc3ccc(C)cc3)nc(-n3nc(C)cc3C)n2)cc(OC)c1OC	SW480 rerep 13µM, VP16 counter inconclusive, MCF10A rerep inconclusive
CCNC(=O)C1CCCN(C(=O)c2cc(C)oc2C)CC1 (stereo not given)	none (no result: RORg inh, SW480 rerep, VP16 counter, MCF10A rerep)
